Active and inactive are the calls of the source.
How the values were obtained:
[1] = test system: Plasmodium falciparum Sir2 (PF13_0152, Sir2A); test: pfSir2 binders on small-molecule microarrays, primary screen, biochemical, small-molecule microarray, 635 nm fluorescence (AID 1098); conditions: small-molecule microarray binding, fluorescence 635 nm; higher = more signal;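 note: score merges spot fluorescence intensity with its signal-to-noise ratio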
[2] = small-molecule microarray binders of probe aDKK1, primary screen, biochemical, biotinylated probe, 635/667 nm fluorescence (AID 1099); conditions: higher = more signal;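 note: score merges 667nm spot fluorescence with signal to noise across triplicate slides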
[3] = small-molecule microarray binders of probe aCHRDL2, primary screen, biochemical, biotinylated probe, 635/667 nm fluorescence (AID 1100); conditions: higher = more signal
[4] = splicing luciferase reporter signal modulators, primary screen, spliceosome inhibition project, cell-based, HEK293, splice +/- reporter (AID 1101); conditions: luminescence, 24 h, higher = more signal, called active from +8 up or from −8 down;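 note: HEK293 cells carrying a splicing-competent luciferase reporter gene; test concentration not given here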
[5] = target: Fibroblast growth factor 10 (Homo sapiens) (UniProt O15520); test: FGF10 binders on small-molecule microarrays, primary screen, biochemical, small-molecule microarray, 635 nm fluorescence (AID 1102); conditions: FGF10 binding, fluorescence 635 nm, higher = more signal
[6] = test system: glycogen synthase kinase-3 (GSK3A per assay name; protocol says GSK3B); test: GSK3 binders on small-molecule microarrays, primary screen, biochemical, small-molecule microarray, 635 nm fluorescence, GSK3A (AID 1103); conditions: small-molecule microarray binding, fluorescence 635 nm; higher = more signal; note: the record names both GSK3A and GSK3B
[7] = target: Epidermal growth factor receptor (Homo sapiens) (UniProt P00533); test: EGFR binders on small-molecule microarrays, primary screen, biochemical, small-molecule microarray, 635 nm fluorescence (AID 1104); conditions: EGFR binding, higher = more signal;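 note: score merges 667 nm emission intensity with spot signal to noise over triplicate slides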
[8] = target: Follistatin-related protein 3 (Homo sapiens) (UniProt O95633); test: FSTL3 binders on small-molecule microarrays, primary screen, biochemical, small-molecule microarray, 635 nm fluorescence (AID 1105); conditions: FSTL3 binding, higher = more signal;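 note: score merges emission near 667 nm and signal to noise per printed spot across three slides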
[9] = target: Dickkopf-related protein 1 (Homo sapiens) (UniProt O94907); test: DKK1 binders on small-molecule microarrays, primary screen, biochemical, small-molecule microarray, 635 nm fluorescence scan (AID 1106); conditions: DKK1 binding, higher = more signal;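 note: score merges emission near 667 nm with signal to noise over three replicate slides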
[10] = test system: Inhibin beta A chain (activin A); test: INHBA (activin A) binders on microarrays, primary screen, biochemical, small-molecule microarray, 635 nm fluorescence scan (AID 1107); conditions: small-molecule microarray binding, higher = more signal;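 note: mouse activin A protein probed at 4.33 µg/mL on printed slides; score merges bound-protein fluorescence near 667 nm with spot signal-to-noise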
[11] = test system: Human papillomavirus type 1a protein E7 (residues 44-93); test: HPV1a E7 fragment binders on microarrays, primary screen, biochemical, small-molecule microarray, residues 44-93, 635 nm fluorescence (AID 1108); conditions: small-molecule microarray binding, fluorescence 635 nm; higher = more signal;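 note: E7 fragment applied at 1 µg/mL in TBST for 1 h at 4 C; score combines spot fluorescence with its signal to noise ratio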
[12] = modulators of HCV replicon luciferase signal, primary screen, HCV replication inhibitor project, Huh7 cells, luciferase reporter (AID 1109); conditions: 48 h, higher = more signal;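 note: huh7 hepatoma cells harbouring a luciferase neomycin HCV replicon reporter; luciferase luminescence as measure of HCV replicon replication; test concentration not given here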
[13] = target: Left-right determination factor 2 (Homo sapiens) (UniProt O00292); test: LEFTY2 binders on small-molecule microarrays, primary screen, biochemical, small-molecule microarray, 635 nm fluorescence scan (AID 1110); conditions: LEFTY2 binding, higher = more signal
[14] = target: Calmodulin-1 (Homo sapiens) (UniProt P0DP23); test: CALM1 binders on microarrays, EGTA buffer, profiling panel, biochemical, small-molecule microarray, Cy5-labelled CALM1 (AID 1111); conditions: Cy5-CALM1 binding fluorescence, higher = more signal;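 note: labelled calmodulin applied in Tris saline Tween buffer holding calcium plus EGTA and DTT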
[15] = target: Calmodulin-1 (Homo sapiens) (UniProt P0DP23); test: calcium-bound CALM1 binders on microarrays, profiling panel, artefact control for SMM control-protein annotation, biochemical, small-molecule microarray, Cy5-labelled CALM1, plus calcium (AID 1112); conditions: Cy5-CALM1 binding fluorescence, higher = more signal;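 note: score merges spot fluorescence with signal to noise from triplicate slides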
[16] = small-molecule microarray binders of probe aWnt5a, primary screen, biochemical, biotinylated probe, 635/667 nm fluorescence (AID 1113); conditions: higher = more signal;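 note: score merges 667 nm fluorescence intensity with signal-to-noise per printed feature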
[17] = small-molecule microarray binders of probe aShh, primary screen, biochemical, biotinylated probe, 635/667 nm fluorescence (AID 1114); conditions: higher = more signal;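 note: probe is biotin-labelled aShh protein from a stem cell growth factor screen; measures binding of labelled protein to compounds printed on the slide; score merges feature fluorescence at 667 nm with signal-to-noise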
[18] = small-molecule microarray binders of probe aNog, primary screen, biochemical, biotinylated probe, 635/667 nm fluorescence (AID 1115); conditions: higher = more signal;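 note: probe is biotinylated aNog protein used at 0.15 µg/mL for 1 h at 4 C; z-score combines 667 nm fluorescence of each spot with its signal to noise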
[19] = target: Torsin-1A-interacting protein 1 (Homo sapiens) (UniProt Q5JTV8); test: LAP1 binders from COS7 cell lysate, primary screen, small-molecule microarray, 635/667 nm fluorescence (AID 1116); conditions: COS7-hLAP1 lysate binding, 635 nm fluorescence, higher = more signal
[20] = target: Alpha-bungarotoxin (Bungarus multicinctus) (UniProt P60615); test: alpha-bungarotoxin binders on microarray, profiling panel, artefact control for SMM control protein annotation, biochemical, small-molecule microarray, Alexa647 label, 635/667 nm fluorescence (AID 1117); conditions: alpha-BTX-A647 binding fluorescence, higher = more signal
Alpha-bungarotoxin (Bungarus multicinctus), sequence (P60615 whole entry, looked up): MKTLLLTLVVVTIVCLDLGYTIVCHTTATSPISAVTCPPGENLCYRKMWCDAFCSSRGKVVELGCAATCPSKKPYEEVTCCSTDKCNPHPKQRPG

Epidermal growth factor receptor (Homo sapiens), sequence (P00533 whole entry, looked up): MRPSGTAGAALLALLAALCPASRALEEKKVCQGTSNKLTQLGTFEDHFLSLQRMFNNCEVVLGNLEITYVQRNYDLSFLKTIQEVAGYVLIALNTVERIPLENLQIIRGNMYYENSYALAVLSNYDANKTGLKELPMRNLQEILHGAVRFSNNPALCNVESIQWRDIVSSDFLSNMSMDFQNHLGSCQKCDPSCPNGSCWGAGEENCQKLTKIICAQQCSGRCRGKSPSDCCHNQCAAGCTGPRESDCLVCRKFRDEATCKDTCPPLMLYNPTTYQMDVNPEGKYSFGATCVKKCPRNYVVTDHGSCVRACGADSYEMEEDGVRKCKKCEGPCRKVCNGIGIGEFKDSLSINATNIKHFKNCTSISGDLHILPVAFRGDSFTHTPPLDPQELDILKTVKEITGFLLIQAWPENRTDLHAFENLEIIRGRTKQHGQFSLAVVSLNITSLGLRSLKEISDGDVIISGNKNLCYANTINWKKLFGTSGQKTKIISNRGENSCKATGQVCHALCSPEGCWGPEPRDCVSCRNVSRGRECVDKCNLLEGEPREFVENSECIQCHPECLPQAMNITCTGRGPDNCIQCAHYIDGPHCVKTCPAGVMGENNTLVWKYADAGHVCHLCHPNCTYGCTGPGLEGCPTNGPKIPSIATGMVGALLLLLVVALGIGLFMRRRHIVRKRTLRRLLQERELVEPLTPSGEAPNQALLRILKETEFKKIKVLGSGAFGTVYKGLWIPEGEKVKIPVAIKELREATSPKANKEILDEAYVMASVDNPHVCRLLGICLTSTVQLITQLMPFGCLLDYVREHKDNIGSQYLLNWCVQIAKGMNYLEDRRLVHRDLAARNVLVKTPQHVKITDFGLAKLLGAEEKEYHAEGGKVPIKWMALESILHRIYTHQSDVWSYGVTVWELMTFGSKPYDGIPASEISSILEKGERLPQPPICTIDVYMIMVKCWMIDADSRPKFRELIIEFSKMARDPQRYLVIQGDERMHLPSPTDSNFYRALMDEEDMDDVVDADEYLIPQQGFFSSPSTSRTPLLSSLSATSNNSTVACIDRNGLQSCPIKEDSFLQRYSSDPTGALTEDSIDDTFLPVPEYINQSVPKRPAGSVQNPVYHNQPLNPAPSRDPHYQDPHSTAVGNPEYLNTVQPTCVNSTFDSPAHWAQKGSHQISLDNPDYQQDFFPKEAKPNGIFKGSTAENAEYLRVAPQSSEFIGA
Fibroblast growth factor 10 (Homo sapiens), sequence (O15520 whole entry, looked up): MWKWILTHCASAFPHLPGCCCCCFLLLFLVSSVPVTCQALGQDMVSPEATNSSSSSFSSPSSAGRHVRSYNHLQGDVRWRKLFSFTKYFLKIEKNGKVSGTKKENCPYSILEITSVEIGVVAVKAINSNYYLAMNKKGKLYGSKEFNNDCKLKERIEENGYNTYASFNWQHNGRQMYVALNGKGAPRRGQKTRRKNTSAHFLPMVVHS
Left-right determination factor 2 (Homo sapiens), sequence (O00292 whole entry, looked up): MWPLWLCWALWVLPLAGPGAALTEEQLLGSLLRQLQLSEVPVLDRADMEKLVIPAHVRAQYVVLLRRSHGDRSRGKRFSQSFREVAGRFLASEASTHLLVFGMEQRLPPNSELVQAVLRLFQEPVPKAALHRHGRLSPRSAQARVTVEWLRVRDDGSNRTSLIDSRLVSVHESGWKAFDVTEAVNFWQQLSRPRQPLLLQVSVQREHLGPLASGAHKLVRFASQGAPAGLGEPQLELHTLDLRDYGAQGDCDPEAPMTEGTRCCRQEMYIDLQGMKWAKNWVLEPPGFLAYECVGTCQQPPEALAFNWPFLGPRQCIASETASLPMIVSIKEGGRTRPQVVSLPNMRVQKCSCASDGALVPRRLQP
Torsin-1A-interacting protein 1 (Homo sapiens), sequence (Q5JTV8 whole entry, looked up): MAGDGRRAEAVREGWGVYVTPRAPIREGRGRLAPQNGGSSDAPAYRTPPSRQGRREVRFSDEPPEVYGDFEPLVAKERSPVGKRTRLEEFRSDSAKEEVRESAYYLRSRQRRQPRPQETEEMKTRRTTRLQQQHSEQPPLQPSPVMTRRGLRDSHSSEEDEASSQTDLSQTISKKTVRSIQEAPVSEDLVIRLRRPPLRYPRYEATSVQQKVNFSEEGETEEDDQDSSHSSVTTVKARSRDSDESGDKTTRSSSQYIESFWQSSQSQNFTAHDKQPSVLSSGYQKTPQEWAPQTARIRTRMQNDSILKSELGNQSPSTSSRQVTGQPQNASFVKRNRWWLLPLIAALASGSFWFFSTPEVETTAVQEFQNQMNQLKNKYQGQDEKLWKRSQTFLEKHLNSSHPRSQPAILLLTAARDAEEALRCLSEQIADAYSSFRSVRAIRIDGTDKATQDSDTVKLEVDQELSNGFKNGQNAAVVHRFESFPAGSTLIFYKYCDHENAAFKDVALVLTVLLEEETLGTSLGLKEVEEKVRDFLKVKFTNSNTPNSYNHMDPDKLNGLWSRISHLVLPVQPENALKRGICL
Dickkopf-related protein 1 (Homo sapiens), sequence (O94907 whole entry, looked up): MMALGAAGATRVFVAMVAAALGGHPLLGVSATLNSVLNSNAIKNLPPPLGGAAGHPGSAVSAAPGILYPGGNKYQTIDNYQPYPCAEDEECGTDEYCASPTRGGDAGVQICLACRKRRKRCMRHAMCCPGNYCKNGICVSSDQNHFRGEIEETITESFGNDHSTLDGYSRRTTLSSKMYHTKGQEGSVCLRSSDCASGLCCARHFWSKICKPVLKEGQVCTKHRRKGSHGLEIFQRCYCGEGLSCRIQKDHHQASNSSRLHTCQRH
Follistatin-related protein 3 (Homo sapiens), sequence (O95633 whole entry, looked up): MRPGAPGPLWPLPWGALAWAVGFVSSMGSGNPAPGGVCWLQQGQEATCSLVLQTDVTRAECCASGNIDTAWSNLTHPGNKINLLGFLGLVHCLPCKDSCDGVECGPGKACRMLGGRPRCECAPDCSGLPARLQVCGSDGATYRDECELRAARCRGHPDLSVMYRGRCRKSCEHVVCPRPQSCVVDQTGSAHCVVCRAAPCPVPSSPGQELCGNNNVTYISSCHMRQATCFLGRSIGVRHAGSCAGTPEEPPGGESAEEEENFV

Row | Compound | composite z-score [1] | composite z-score [2] | composite z-score [3] | z-score [4] | composite z-score [5] | composite z-score [6] | composite z-score [7] | composite z-score [8] | composite z-score [9] | composite z-score [10] | composite z-score [11] | z-score [12] | composite z-score [13] | composite z-score [14] | composite z-score [15] | composite z-score [16] | composite z-score [17] | composite z-score [18] | composite z-score [19] | composite z-score [20]
1 | O=C1C2C=CC(C(O)c3cccs3)N(Nc3ccc([N+](=O)[O-])cc3)C2C(=O)N1c1ccccc1 (stereo not given) | 0.672 | 0.352 | 0.25 | 1.15 (inactive) | 0.534 | 0.684 | 0.346 | 0.393 | 0.21 | 0.796 | 0.759 | -0.6 | 0.318 | 0.439 | 0.123 | -0.0179 | 0.0684 | 0.668 | 1.01 | 0.69
2 | COC(=O)C1=CC(CCCO)=CC(c2cccs2)N(Cc2cc3c(cc2Br)OCO3)C=C1C(=O)OC (stereo not given) | 1.53 | 0.718 | 0.628 | -0.478 (inactive) | 1.17 | 1.3 | 0.511 | 0.908 | 0.166 | 1.01 | 0.931 | -1.64 | 0.578 | 1.69 | 0.458 | 0.0618 | 0.246 | -0.0381 | 0.834 | 2.49
3 | COC(=O)[C@@]1(Cc2ccc(F)cc2)[C@H]2c3cc(C(=O)N(C)C)n(CCc4ccc(O)c(O)c4)c3C[C@H]2CN1C(=O)c1ccccc1 | 0.681 | 0.52 | 0.828 | 0.692 (inactive) | 0.842 | -0.292 | -0.147 | -0.439 | -0.372 | 0.239 | 0.148 | -1.78 | -0.0362 | 0.584 | 0.813 | 0.183 | -0.214 | 0.2 | 1.18 | 0.0055
4 | COC(=O)C(CC#Cc1ccc2c(c1)[C@]1(C(=O)N2)[C@H](c2ccccc2OCCO)N2[C@H](c3ccccc3)[C@H](c3ccccc3)OC(=O)[C@H]2[C@@H]1C(=O)N1CCc2cc(OC)c(OC)cc2C1)C(=O)OC | 1.56 | 0.0978 | 0.048 | -0.795 (inactive) | 0.71 | 1.3 | 1.02 | 1.26 | 0.882 | 0.279 | 1.37 | -1.68 | 0.541 | 0.0823 | -0.34 | -0.117 | -0.0626 | -0.259 | 1.68 | 0.647
5 | C[N+](C)(C)CCCCNC(=O)[C@H]1C[C@H]2C(=O)N[C@@H](Cc3ccccc3)C(=O)N2[C@H]1c1cccc(OCCO)c1 | 1.59 | 0.104 | -0.17 | -0.161 (inactive) | 1.44 | 1.13 | 0.899 | 1.48 | 2.04 | 0.748 | -0.365 | -0.741 | 1.34 | -1.14 | -1.7 | -0.0495 | 0.151 | -0.456 | 1.17 | -0.245
